Legend:
Assay type in all cases: functional
[1] = system: Plasmodium falciparum; experiment: GSK_TCMDC: Inhibition of Plasmodium falciparum 3D7 in whole red blood cells, using parasite LDH activity as an index of growth. Test compounds present at 2uM
[2] = system: Plasmodium falciparum; experiment: GSK_TCMDC: Inhibition of Plasmodium falciparum Dd2 in whole red blood cells, using parasite LDH activity as an index of growth. Test compounds present at 2uM
[3] = system: HepG2; experiment: GSK_TCMDC: Percent inhibition of human HepG2 cell line. Test compounds present at 10uM.

SMILES | Inhibition [1] [%] | Inhibition [2] [%] | Inhibition [3] [%]
O=C(O)C(F)(F)F.c1cc(-c2ccc(CN3CCCC3)cc2)cc(-c2nc3ccccc3[nH]2)c1 | 100 | 52 | 25
O=C(c1cccc(-c2cccc(-c3nc4cc(F)ccc4[nH]3)c2)c1)N1CCCCC1CN1CCC(O)C1 (centres undefined) | 90 | 100 | 36
Cl.O=C(CCCCCCc1ccccc1)Nc1ccc2nc3c(c(NCc4ccccc4)c2c1)CCCC3 | 100 | 98 | 19
COc1cccc(C(=O)C2CC2CN(C)CC(O)c2cc(C)c(OC)cc2C)c1.O=C(O)C(F)(F)F (centres undefined) | 88 | 73 | 8
Cc1nc(N)nc(N)c1OCCCOc1cccc(Cl)c1Cl.Cl | 93 | 95 | 59
CC1(C)N=C(N)N=C(N)C1c1ccc(Cl)cc1.Cl (centres undefined) | 96 | 0 | 16
CCn1ccc2c(N3CCCC3=O)cc(C(=O)N[C@@H](Cc3ccccc3)[C@H](O)CNCc3cccc(OC)c3)cc21 | 94 | 92 | 4
CC(=O)O.COc1ccc(CNc2ccc3nc(N)nc(N)c3c2)cc1 | 99 | 84 | 39
CN1CCC(NC(=O)c2cccc(Nc3cc(Nc4cccc(Br)c4)ncn3)c2)CC1 | 94 | 6 | 25
O=c1c(Br)ccccc1Br | 94 | 41 | 98
CN(Cc1cccc(F)c1)C1CCCN(c2cc(NC(=O)c3ccccc3)ccn2)C1.O=C(O)C(F)(F)F (centres undefined) | 93 | 50 | 3
CC1(C)CCCN(C(=O)c2cccc(-n3nc(-c4ccc(Cl)cc4)cc3N)c2)C1 | 100 | 98 | 13
COc1ccc2nccc(NCC3(O)CCN(CC(O)c4ccc5c(c4)NC(=O)CS5)CC3)c2n1.Cl (centres undefined) | 100 | 3 | 3
O=C(N/C=N/c1cc([N+](=O)[O-])c(-c2cccnc2)n1-c1ccc(O)cc1)c1ccccc1 | 100 | 62 | 17
CCOC(=O)c1[nH]c2cc(Cl)cc(Cl)c2c1/C=C/C(=O)Nc1ccc(-c2cnc(NC(C)=O)[nH]2)cc1 | 100 | 65 | 45
CCOC(=O)c1cccc(NC(=O)Nc2cc(C)nc3ccccc23)c1 | 100 | 90 | 14
COc1cccc2cc(C(=O)N[C@@H](CC(C)C)C(=O)N[C@H](/C=N/NC(=O)OC(C)(C)C)CC(=O)OC(C)(C)C)oc12 | 85 | 57 | 4
CCOC(=O)c1cc(C(=O)NCCCCN2CCC(c3ccc4c(c3OC)CCCC4)CC2)ccc1-c1ccc(C(F)(F)F)cc1 | 100 | 60 | 100
O=C(NCc1ccc(F)cc1)c1cc(Br)cc(N2CCN(c3ccncc3)CC2)c1.O=C(O)C(F)(F)F | 80 | 59 | 36
Fc1cccc(COc2ccc(-n3ccc4c(NCCCn5ccnc5)ncnc43)cc2Cl)n1 | 87 | 29 | 14
CS(=O)(=O)Nc1ccc(OCCCCCCOc2ccc(NS(C)(=O)=O)cc2)cc1 | 93 | 82 | 3
Cc1cc(=NN=Cc2ccc(Cl)cc2)c2cccc(C)c2[nH]1 | 100 | 47 | 0
COc1cc2c(cc1NC(=O)CN1CCN(C(=O)c3ccco3)CC1)oc1ccccc12 | 96 | 96 | 13
CCOC(=O)CC[C@@H](NC(=O)c1ccc(NCc2ccc3ccc4nc(C)[nH]c(=O)c4c3c2)cc1F)C(=O)N[C@@H](Cc1c[nH]c2ccccc12)C(=O)OCC | 98 | 77 | 45
Cn1cc(CCNc2ccnc(N3CCC(c4ncc[nH]4)CC3)n2)c2ccccc21 | 92 | 5 | 12
O=C(Nc1ccc(-c2cccc(-c3nc4cc(F)ccc4[nH]3)c2)cc1)Nc1ccc(F)c(F)c1F | 100 | 98 | 70
O=C(NCC1CC1)C1Cc2c([nH]c3ccc(Br)cc23)C2(CCN(CCc3ccccc3)CC2)N1 (centres undefined) | 88 | 25 | 14
COc1ccc(NC(=O)Nc2nc3ccccc3s2)cc1N1CCN(C)CC1 | 95 | 22 | 6

Source: ChEMBL document CHEMBL1157539, “Thousands of chemical starting points for antimalarial lead identification” (Nature, 2010)
